The values below come from the supplement of paper PMC6555819.

One experiment deals with FXR:RXRa (NR concentration 270 nM, RXRa partner concentration 90 nM). Put plainly: PBM binding z-score (relative to random genomic background probes); higher = stronger binding; sequences stand for … in GC…GCGATTGACAGCGTAGAATGAAGG
A digest of the protocol: (§1)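 Each nuclear receptor dimer, without ligand, was incubated for 1 h on custom Agilent 4×180K protein-binding microarrays. Binding was detected with antibodies against each partner (one per run), and scanned fluorescence was regression-normalized. The binding z-scores are referenced to random human genomic background probes.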
As to AGAACGAGGGCAATGAGTTGATAACACGGGTGGC, the PBM binding z-score came to 0.198.

ACTAGCAGGCCAAGGGTCAATCAAGATTAGTCCG showed a PBM binding z-score of 3.02.

AATACAGGGTCATCGTAGGCCAGTGTACGCACAG came in with a PBM binding z-score of 6.9.

Consider TGTCAAAGTTCAAAGGCAACGTAAGTATCCACAC, for which the PBM binding z-score was 6.68.

Sequence TGGCCTAGGTCATTGGGCCAGTATAGTACGCATC returned a PBM binding z-score of 4.33.

Turning to ATCGAAAGGTCGGCGAGGTGAGTATACACCGTTT, the PBM binding z-score amounted to 3.23.

In turn, CCTAGTTGGTCAAGAGGTCACACACCGGATATGA registered a PBM binding z-score of 5.19.

TCTGCTAGGTCAGCTGGTCAGCTAACGAGCTGCC returned a PBM binding z-score of 1.35.

Sequence CCGACTGGAGCAGAAAGGTTACCATACCATCCGG registered a PBM binding z-score of 0.42.

As for CAAACTAGGTCACCTGAAGGTCAAAGTCCGCATG, the PBM binding z-score was determined as 5.8.

Sequence GCCACTGGGGCATCAGCAGGTTACCATAACTTAA registered a PBM binding z-score of -0.242.

CAGCCTAGGTCAGGGCCAATATAGGAGGAACGTT gave a PBM binding z-score of 1.73.

CTGAGTAGGTTATGGGGCATTCAGGCAACGGTGA gave a PBM binding z-score of 0.204.

For the sequence CGACCAAGGTCAAAGGTCAGTGAAGAGATGACGG, the PBM binding z-score was found to be 8.72.

In turn, ACTCGTAGGACAAAGGTCAGAGCTACGCCAGTGA yielded a PBM binding z-score of 3.9.

GGTACGAGGGCAAGTTGATAGCAGAGTTTGATGG displayed a PBM binding z-score of 0.998.

Turning to CTCGAAAGGTCGTTCTCAGGTGAGTATACCAAAC, the PBM binding z-score stood at 5.6.

As to AGTACAGGGTCATCGTAGGCCAGAGTACGCACAG, the PBM binding z-score was 7.3.

As to TCTTGTGGATCAGCAGGTTAAGAAAGCTGGCCAA, the PBM binding z-score worked out at 0.261.

As to TTACCAAGGTGAGCAGAGGTCGTTGATCCAACTC, the PBM binding z-score was 1.14.

GCGACAGGGGCATCAGCAGGTTACCATAACTTAA had a PBM binding z-score of 0.0406.

In the case of TCATATAGTTAAAAGGTGAAAGTCGGTGTGGTAA, the PBM binding z-score is 1.74.

In turn, TCGAGTAGGTTAGGGGCATTCAAAATGGCGTCGA gave a PBM binding z-score of 0.3.

With TCTCGGTGGACACGAAAGGTCAGAGCTCGACATC, the PBM binding z-score was 2.46.

TGAATGAGGTTATAAGATCAGCGAACGTTGCAAA had a PBM binding z-score of 1.21.

GCTTGTAGATTAAGGTTAAGAAAGACTAAGCTAA displayed a PBM binding z-score of 0.292.

Take CGAAGTAGGTCAAGGACAGTGAATCTCCGCACGC: the PBM binding z-score was found to be 3.88.

ACTAGAAGGCCAAGTTTGGGTCACTCAAACAAAG: the PBM binding z-score stood at 0.681.

As to CCTACTGGGCCACGGAAGGTCATTGATTCAGTGA, the PBM binding z-score was 1.94.

In turn, TCTAGTAGATCAATAGAGGTTAAGAAAGTGCGCT gave a PBM binding z-score of 0.905.

AATACAGGGTCATCGTCGGCCAGAGTACGCACAG had a PBM binding z-score of 7.47.

In turn, TGAATGAGGTTATAAGATCAGGGATCGTTGCAAA displayed a PBM binding z-score of 1.25.

For the sequence ATAGAAAGGTCGAGGTGAGTATAGAGAAAGGGAA, the PBM binding z-score amounted to 4.25.

Regarding ATCTCTAGGTAAAAGTTCAGTCAATCCCGAGGAT, the PBM binding z-score is 0.989.

Consider CCTTAAGGGTCAAGGTTATAGCACGGGTGGTACG, for which the PBM binding z-score amounted to 7.56.

As for CTCGAAAGGTCGTGCTCAGGTGAGTATACCAAAC, the PBM binding z-score is 5.37.

In the case of ACAGACAGTTGAGTGAAGGTAACTCAGCTGGACG, the PBM binding z-score came out at 0.127.

GCTGCTAGGTTAGGTTGGTCAGCTAACGGGTACG came in with a PBM binding z-score of -0.39.

Take CGTCCAAGGTCAAGGGTCAGTGAAGAGATGACGG: the PBM binding z-score was 7.75.

The subject of a further experiment is LXRa:RXRa (NR concentration 270 nM, RXRa partner concentration 90 nM). The description is as above. In a few lines:
as §1
In turn, AGAACGAGGGCAATGAGTTGATAACACGGGTGGC showed a PBM binding z-score of 0.102.

In turn, ACTAGCAGGCCAAGGGTCAATCAAGATTAGTCCG had a PBM binding z-score of 2.94.

In turn, AATACAGGGTCATCGTAGGCCAGTGTACGCACAG gave a PBM binding z-score of 6.17.

TGTCAAAGTTCAAAGGCAACGTAAGTATCCACAC displayed a PBM binding z-score of 6.1.

For the sequence TGGCCTAGGTCATTGGGCCAGTATAGTACGCATC, the PBM binding z-score came out at 2.98.

Sequence ATCGAAAGGTCGGCGAGGTGAGTATACACCGTTT gave a PBM binding z-score of 2.52.

On to CCTAGTTGGTCAAGAGGTCACACACCGGATATGA, for which the PBM binding z-score amounted to 5.02.

On to TCTGCTAGGTCAGCTGGTCAGCTAACGAGCTGCC, for which the PBM binding z-score was determined as 0.826.

The sequence CCGACTGGAGCAGAAAGGTTACCATACCATCCGG showed a PBM binding z-score of 0.894.

In the case of CAAACTAGGTCACCTGAAGGTCAAAGTCCGCATG, the PBM binding z-score turned out to be 5.89.

Turning to GCCACTGGGGCATCAGCAGGTTACCATAACTTAA, the PBM binding z-score was -0.416.

CAGCCTAGGTCAGGGCCAATATAGGAGGAACGTT displayed a PBM binding z-score of 0.833.

The sequence CTGAGTAGGTTATGGGGCATTCAGGCAACGGTGA displayed a PBM binding z-score of 0.0795.

Sequence CGACCAAGGTCAAAGGTCAGTGAAGAGATGACGG showed a PBM binding z-score of 6.8.

Consider ACTCGTAGGACAAAGGTCAGAGCTACGCCAGTGA, for which the PBM binding z-score turned out to be 4.29.

For GGTACGAGGGCAAGTTGATAGCAGAGTTTGATGG, the PBM binding z-score came out at 0.455.

With CTCGAAAGGTCGTTCTCAGGTGAGTATACCAAAC, the PBM binding z-score was 4.19.

In the case of AGTACAGGGTCATCGTAGGCCAGAGTACGCACAG, the PBM binding z-score is 5.7.

On to TCTTGTGGATCAGCAGGTTAAGAAAGCTGGCCAA, for which the PBM binding z-score was found to be 0.254.

On to TTACCAAGGTGAGCAGAGGTCGTTGATCCAACTC, for which the PBM binding z-score was 1.86.

GCGACAGGGGCATCAGCAGGTTACCATAACTTAA came in with a PBM binding z-score of 0.297.

Sequence TCATATAGTTAAAAGGTGAAAGTCGGTGTGGTAA gave a PBM binding z-score of 1.98.

The sequence TCGAGTAGGTTAGGGGCATTCAAAATGGCGTCGA displayed a PBM binding z-score of 0.524.

As to TCTCGGTGGACACGAAAGGTCAGAGCTCGACATC, the PBM binding z-score turned out to be 3.58.

The sequence TGAATGAGGTTATAAGATCAGCGAACGTTGCAAA gave a PBM binding z-score of 1.34.

For GCTTGTAGATTAAGGTTAAGAAAGACTAAGCTAA, the PBM binding z-score was found to be 0.89.

The sequence CGAAGTAGGTCAAGGACAGTGAATCTCCGCACGC showed a PBM binding z-score of 2.75.

In the case of ACTAGAAGGCCAAGTTTGGGTCACTCAAACAAAG, the PBM binding z-score is 0.517.

In the case of CCTACTGGGCCACGGAAGGTCATTGATTCAGTGA, the PBM binding z-score came out at 2.96.

TCTAGTAGATCAATAGAGGTTAAGAAAGTGCGCT: the PBM binding z-score turned out to be 3.79.

Regarding AATACAGGGTCATCGTCGGCCAGAGTACGCACAG, the PBM binding z-score was found to be 6.48.

TGAATGAGGTTATAAGATCAGGGATCGTTGCAAA: the PBM binding z-score came to 1.28.

Turning to ATAGAAAGGTCGAGGTGAGTATAGAGAAAGGGAA, the PBM binding z-score was found to be 3.22.

As for ATCTCTAGGTAAAAGTTCAGTCAATCCCGAGGAT, the PBM binding z-score was 1.98.

With CCTTAAGGGTCAAGGTTATAGCACGGGTGGTACG, the PBM binding z-score was 5.38.

In turn, CTCGAAAGGTCGTGCTCAGGTGAGTATACCAAAC showed a PBM binding z-score of 4.02.

For ACAGACAGTTGAGTGAAGGTAACTCAGCTGGACG, the PBM binding z-score was -0.141.

GCTGCTAGGTTAGGTTGGTCAGCTAACGGGTACG yielded a PBM binding z-score of -0.356.

CGTCCAAGGTCAAGGGTCAGTGAAGAGATGACGG: the PBM binding z-score came out at 5.84.
